Data on 104 sequences can be found in the supplement of paper PMC12636033.

± gives the standard deviation of the averaged measurements. Whole data set: some 33,000 sequences, median “E-score (rank enrichment, -0.5 to 0.5)” near -0.0068, cut for the highest 2% near 0.24. Many of the other results were omitted from the sample, so the highest values are more common in it than they were.

For this experiment, the system named is muMax20 (Max(13-93) K31hArg/K57hArg, M65Nle). Nature of the experiment: PBM 8-mer E-score (E-score (rank enrichment, -0.5 to 0.5)); higher = stronger preferential binding. The protocol: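 Protein binding microarray (universal PBM chip covering all 10-mers in fixed probe flanks) with chemically synthesized human Max(13-93) bHLH-LZ analogs (not full-length Max) bearing noncanonical residues (hArg, Tha, Aib, Nle at 65) and aromatic Cys staples. Read-out per 8-mer (and its reverse complement): E-score (rank-based enrichment, -0.5 to 0.5) and Z-score of median probe intensity.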
GACAAATC: the “PBM 8-mer E-score” value worked out at 0.0884 ± 0.12.
In the case of ACGTGGGG it was 0.16 ± 0.039; in that of GGTTATAA, 0.145 ± 0.068.
As to CACAAATA, the “PBM 8-mer E-score” value came out at 0.185 ± 0.02.
On to ACATGTCA, for which the “PBM 8-mer E-score” value is 0.0739 ± 0.079.
As for GCGACTAC, the “PBM 8-mer E-score” value is -0.0421 ± 0.049.
For the sequence ACATGTGC, the “PBM 8-mer E-score” value was determined as 0.265 ± 0.089.
In the case of AATATTAA, the “PBM 8-mer E-score” value came to 0.304 ± 0.025.
On to ATTACTAG, for which the “PBM 8-mer E-score” value turned out to be -0.00293 ± 0.05.
Turning to ATCATGTG, the “PBM 8-mer E-score” value was 0.247 ± 0.12.
Consider AAAGCTGA, for which the “PBM 8-mer E-score” value is 0.275 ± 0.086.
With AATAATGT, the “PBM 8-mer E-score” value stood at 0.258 ± 0.068.
With AAACCGTC, the “PBM 8-mer E-score” value amounted to -0.172 ± 0.074.
Take ACAAATAT: the “PBM 8-mer E-score” value amounted to 0.185 ± 0.027.
For AGATACAG, the “PBM 8-mer E-score” value is 0.218 ± 0.024.
Consider AACAAGTC, for which the “PBM 8-mer E-score” value was 0.141 ± 0.024.
As for TACATGTA, the “PBM 8-mer E-score” value was found to be 0.157 ± 0.069.
Regarding TAATCGTA, the “PBM 8-mer E-score” value stood at 0.162 ± 0.0019.
With AATGCGTA the figure was 0.0783 ± 0.035; with ACATGGTA, 0.287 ± 0.017.
As to TAAAAACA, the “PBM 8-mer E-score” value is 0.171 ± 0.018.
For CTGTGAAA, the “PBM 8-mer E-score” value was determined as 0.0471 ± 0.025.
On to ATATAAAA, for which the “PBM 8-mer E-score” value stood at 0.317 ± 0.064.
For the sequence ACATAAAA, the “PBM 8-mer E-score” value is 0.229 ± 0.019.
With AGCCGGTC, the “PBM 8-mer E-score” value amounted to -0.295 ± 0.086.
Regarding GATACAAA, the “PBM 8-mer E-score” value was 0.0222 ± 0.023.
Turning to AGTATACC, the “PBM 8-mer E-score” value stood at 0.077 ± 0.053.
Regarding GAATATAC, the “PBM 8-mer E-score” value came out at 0.157 ± 0.014.
As to AATGGTAC, the “PBM 8-mer E-score” value was 0.0908 ± 0.11.
Regarding ATAGAATA, the “PBM 8-mer E-score” value turned out to be 0.245 ± 0.029.
For the sequence CAGTGGCC, the “PBM 8-mer E-score” value came out at -0.25 ± 0.067.
With TCATAGCA the figure was 0.108 ± 0.0018; with ACATGAAG, 0.0775 ± 0.23.
In the case of CACGGGCG it was -0.217 ± 0.14; in that of ACTATTAT, 0.204 ± 0.056.
With TCGTGTAA the figure was 0.13 ± 0.07; with CCATGTAC, 0.0415 ± 0.16.
Turning to CATATGAA, the “PBM 8-mer E-score” value amounted to 0.0777 ± 0.049.
On to AAATCAAA, for which the “PBM 8-mer E-score” value came to 0.2624 ± 0.00016.
As for AGTAACAG, the “PBM 8-mer E-score” value stood at 0.142 ± 0.024.
With AGTGCCTA the figure was -0.109 ± 0.091; with CCGTGATA, -0.0912 ± 0.033; with CGGCGGAC, -0.282 ± 0.091.
For ACATGATA, the “PBM 8-mer E-score” value was found to be 0.197 ± 0.045.
GATATACA: the “PBM 8-mer E-score” value worked out at 0.0962 ± 0.0042.
As to ACGAGTGA, the “PBM 8-mer E-score” value was -0.0322 ± 0.14.
Take ATCACACG: the “PBM 8-mer E-score” value is 0.157 ± 0.065.
With CTTCCCTC, the “PBM 8-mer E-score” value was 0.0647 ± 0.025.
Turning to CCACAGGG, the “PBM 8-mer E-score” value amounted to -0.0979 ± 0.07.
Consider AATCCTGA, for which the “PBM 8-mer E-score” value is -0.167 ± 0.053.
Regarding ACACGCGG, the “PBM 8-mer E-score” value turned out to be 0.246 ± 0.046.
As to ACAAATCA, the “PBM 8-mer E-score” value stood at 0.237 ± 0.12.
For AAATCACA, the “PBM 8-mer E-score” value is 0.203 ± 0.026.
With AGTAACAT, the “PBM 8-mer E-score” value is 0.289 ± 0.038.
With ATTAAAAA the figure was 0.0946 ± 0.0066; with ATCTTGAA, 0.0915 ± 0.096; with ACCAGTTG, -0.0933 ± 0.12.
On to ATCACCTC, for which the “PBM 8-mer E-score” value amounted to 0.0702 ± 0.029.
In the case of CCTCGGTA it was -0.295 ± 0.042; in that of GCCGGTCA, -0.116 ± 0.078; in that of ATACAAAA, 0.305 ± 0.0098.
For AGGGGGCA, the “PBM 8-mer E-score” value came out at -0.0171 ± 0.019.
In the case of CACGTGAG it was 0.344 ± 0.11; in that of GTAATATA, 0.267 ± 0.012.
Regarding CATGTTAC, the “PBM 8-mer E-score” value was 0.123 ± 0.025.
As to CACATACA, the “PBM 8-mer E-score” value was 0.112 ± 0.072.
For CCTGTATA, the “PBM 8-mer E-score” value was found to be 0.116 ± 0.042.
With GCCCACAC, the “PBM 8-mer E-score” value amounted to 0.0523 ± 0.0056.
Consider GCGTCGAC, for which the “PBM 8-mer E-score” value was -0.038 ± 0.027.
Regarding AAAGATAA, the “PBM 8-mer E-score” value came to 0.2372 ± 0.001.
In the case of TGCTCGAA it was 0.069 ± 0.0081; in that of AACGGCTG, -0.184 ± 0.1; in that of AATATGGA, 0.156 ± 0.017.
In the case of TCTATCAA, the “PBM 8-mer E-score” value amounted to 0.184 ± 0.099.
In the case of ATACTGAA it was 0.0687 ± 0.079.
With CATAATTC the figure was -0.00772 ± 0.086.
Consider TCGGGTAA, for which the “PBM 8-mer E-score” value was determined as 0.00741 ± 0.027.
Take ATCATGAG: the “PBM 8-mer E-score” value was determined as 0.111 ± 0.046.
With ATGTAAAG the figure was 0.244 ± 0.038; with ACCGCGTA, 0.0588 ± 0.11; with CCATGTTC, -0.0553 ± 0.12.
Take CATCCGGA: the “PBM 8-mer E-score” value amounted to -0.0933 ± 0.064.
Take CTAGTAAA: the “PBM 8-mer E-score” value was determined as 0.0505 ± 0.014.
TCCGCACA: the “PBM 8-mer E-score” value worked out at -0.187 ± 0.04.
For TAAAACTA, the “PBM 8-mer E-score” value is 0.239 ± 0.11.
In the case of ACATAATA, the “PBM 8-mer E-score” value was found to be 0.294 ± 0.053.
AAACATGG: the “PBM 8-mer E-score” value is 0.178 ± 0.064.
On to AAAAAGCG, for which the “PBM 8-mer E-score” value was 0.0746 ± 0.018.
Turning to AGCATGTG, the “PBM 8-mer E-score” value is 0.276 ± 0.029.
With AATTGGGT, the “PBM 8-mer E-score” value was 0.181 ± 0.051.
As to AGCTAGAA, the “PBM 8-mer E-score” value is -0.0154 ± 0.041.
In the case of AACTTACG, the “PBM 8-mer E-score” value is 0.0512 ± 0.088.
Regarding CAAGAAAC, the “PBM 8-mer E-score” value was found to be 0.177 ± 0.047.
For the sequence GACTAAGC, the “PBM 8-mer E-score” value was found to be -0.239 ± 0.043.
Regarding ACAACATA, the “PBM 8-mer E-score” value is 0.0952 ± 0.11.
In the case of AACTTCTA it was -0.0177 ± 0.042; in that of CCTGCTGC, -0.107 ± 0.061; in that of CAGCCGTA, -0.128 ± 0.029.
As to GAACGGAA, the “PBM 8-mer E-score” value came out at -0.0438 ± 0.095.
Regarding ATTACAGC, the “PBM 8-mer E-score” value was -0.00666 ± 0.05.
For the sequence AAATATAA, the “PBM 8-mer E-score” value is 0.218 ± 0.046.
With CGAATTTC the figure was 0.0312 ± 0.1; with CGTTACCA, 0.124 ± 0.012; with CACGATAA, 0.17 ± 0.024.
